Rows were chosen to be rich in hits. Some 3.1% of all compounds tested hit in one or more screens of this group.
CASP6 VEID inh: caspase-6 (human) enzyme inhibition; P55212; purified caspase-6, Z-VEID-R110 cleavage fluorescence; inhibition, % at 12.5 µM; 350,000 compounds, 0.53% hits; AID 686996;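 active = mean inhibition across replicates at least about 35%, with every replicate also reaching that limit, limit read from the data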
ERAP1 inh: blocks human ERAP1 aminopeptidase activity; Q9NZ08; recombinant ERAP1, Leu-AMC fluorescence, 60 min; inhibition, % at 10.7 µM; 340,000 compounds, 0.15% hits;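 active = mean replicate inhibition of at least 30%, or all replicates individually reaching that 30% level; inactive = mean below 30% and not every replicate reaching it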
FGF22 binding: FGF22 (human) thermal shift binding | Q9HCT0 | recombinant FGF22 thermal shift, SYPRO orange fluorescence; percent of sucrose octasulfate shift, DMSO zero | activity (Tm shift, normalised), % at 9.99 µM | 340,000 compounds, 1.5% hits;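 active = mean Tm shift, scaled 0 neutral to 100 positive control, at about 1.3% or above, every replicate too, limit read from the data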
Target sequence (Q9HCT0 whole entry, looked up): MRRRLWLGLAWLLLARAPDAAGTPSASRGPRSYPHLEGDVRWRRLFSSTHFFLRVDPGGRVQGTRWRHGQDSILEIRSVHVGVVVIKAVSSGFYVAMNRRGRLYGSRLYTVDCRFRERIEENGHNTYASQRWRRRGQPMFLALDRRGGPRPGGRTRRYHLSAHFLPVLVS
SIRT5 block: inhibitors of human sirtuin-5 desuccinylase | Q9NXA8 | Purified SirT5, succinyl-peptide AMC, trypsin-coupled fluorescence | inhibition, % at 15 µM | 330,000 compounds, 1.1% hits | AID 652115; in the data active = inhibition above about 15%
Target sequence (Q9NXA8 whole entry, looked up): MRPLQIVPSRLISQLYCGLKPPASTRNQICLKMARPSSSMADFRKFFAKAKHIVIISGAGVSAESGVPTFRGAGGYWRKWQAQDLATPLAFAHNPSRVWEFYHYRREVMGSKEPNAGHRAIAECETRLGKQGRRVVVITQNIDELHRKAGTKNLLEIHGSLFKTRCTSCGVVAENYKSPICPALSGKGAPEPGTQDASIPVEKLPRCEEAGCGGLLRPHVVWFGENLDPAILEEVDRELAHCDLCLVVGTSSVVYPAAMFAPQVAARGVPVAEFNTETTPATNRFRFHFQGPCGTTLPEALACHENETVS
Numbers stand for hits.

Results for CCc1ccc(OCc2nnc(SCC(=O)NCC3CCCO3)n2C)cc1 (stereo not given) ?
CASP6 VEID inh: inactive; ERAP1 inh: inactive; FGF22 binding: inactive; SIRT5 block: inactive

Results for C/C=C/c1cnc2c(c1)C(=O)N([C@H](C)CO)C[C@H](C)[C@@H](CN(C)C(=O)Nc1ccc(OC)cc1)O2 ?
CASP6 VEID inh: inactive; ERAP1 inh: inactive; FGF22 binding: inactive; SIRT5 block: inactive

What do the screens show for `CC(C)NC(=O)CSCc1cccc(Br)c1`?
CASP6 VEID inh: inactive; ERAP1 inh: inactive; FGF22 binding: inactive; SIRT5 block: 19

How did Cc1ccc(S(=O)(=O)N[C@@H]2CC[C@H](CCn3cc(-c4ccccc4F)nn3)O[C@@H]2CO)cc1 do in these assays?
CASP6 VEID inh: inactive; ERAP1 inh: inactive; FGF22 binding: inactive; SIRT5 block: inactive

How did COCCNC(=O)C[C@@H]1CC[C@@H]2[C@H](COc3ccc(NC(=O)c4cc(C)on4)cc3C(=O)N2C)O1 do in these assays?
CASP6 VEID inh: inactive; ERAP1 inh: inactive; FGF22 binding: inactive; SIRT5 block: inactive

What do the screens show for `CCC(=O)N[C@@H]1CC[C@H](CC(=O)NCc2ccccc2F)O[C@H]1CO`?
CASP6 VEID inh: inactive; ERAP1 inh: inactive; FGF22 binding: inactive; SIRT5 block: inactive

What do the screens show for `O=C(c1ccccc1)c1ccc[nH]1`?
CASP6 VEID inh: inactive; ERAP1 inh: inactive; FGF22 binding: 43

What do the screens show for `CC(=O)N1[C@@H]2c3ccc(-c4ccccc4)c(=O)n3C[C@@H]2[C@@H](CO)[C@@H]1C(=O)N(C)C`?
CASP6 VEID inh: inactive; ERAP1 inh: inactive; FGF22 binding: inactive; SIRT5 block: inactive

What do the screens show for `CCOC(=O)CNC(=O)C1Cc2ccccc2CN1S(=O)(=O)c1cccs1` (stereo not given)?
CASP6 VEID inh: inactive; ERAP1 inh: inactive; FGF22 binding: 43; SIRT5 block: inactive

What do the screens show for `CCOC(=O)c1cnc(-c2ccccc2)nc1N1CC(C)OC(C)C1` (stereo not given)?
ERAP1 inh: inactive; FGF22 binding: 43; SIRT5 block: inactive

What do the screens show for `Cc1cc(CSc2ccccc2)ccc1NC(=O)c1ccc(C)c([N+](=O)[O-])c1`?
CASP6 VEID inh: inactive; ERAP1 inh: inactive; FGF22 binding: 43; SIRT5 block: inactive

What do the screens show for `COc1ccc(/C=C/C(=O)Nc2cc(S(=O)(=O)N3CCOCC3)ccc2N2CCCC2)cc1OC`?
CASP6 VEID inh: inactive; ERAP1 inh: inactive; FGF22 binding: 42.9

What do the screens show for `O=C(COC(=O)c1ccc([N+](=O)[O-])o1)NCCCc1ccccc1`?
CASP6 VEID inh: 48.9; ERAP1 inh: inactive; FGF22 binding: inactive; SIRT5 block: inactive

How did CCc1nc2c(OCc3ccc(Cl)cc3)cccn2c1N(C=O)Cc1ccccc1 do in these assays?
CASP6 VEID inh: inactive; ERAP1 inh: inactive; FGF22 binding: inactive; SIRT5 block: inactive

Results for O=C(O)c1ccc2c3c(cccc13)C(=O)N(c1ccccc1)C2=O ?
CASP6 VEID inh: 50; ERAP1 inh: inactive; FGF22 binding: inactive; SIRT5 block: inactive

What do the screens show for `COc1cc2c(cc1OC)CN(CC(=O)Nc1ccccc1SC)CC2`?
CASP6 VEID inh: inactive; ERAP1 inh: inactive; FGF22 binding: 43; SIRT5 block: inactive

Results for Cc1cccc(C)c1NC(=O)COC(=O)c1cc(=O)[nH]c2ccccc12 ?
CASP6 VEID inh: inactive; ERAP1 inh: inactive; FGF22 binding: inactive; SIRT5 block: 17

Results for Cc1ccc(NC(=O)CCS(=O)(=O)c2ccc3nc(C)sc3c2)cc1 ?
CASP6 VEID inh: inactive; ERAP1 inh: inactive; FGF22 binding: inactive

How did COc1ccccc1N1C(=O)Cc2ccccc2C1=O do in these assays?
CASP6 VEID inh: 48.8; ERAP1 inh: inactive; FGF22 binding: inactive; SIRT5 block: inactive

What do the screens show for `CN(C)C(=O)c1cccc(-c2ccc(C3[C@@H]4CN(S(=O)(=O)c5ccccc5F)C[C@H]3N4)cc2)c1` (stereo not given in full)?
CASP6 VEID inh: inactive; ERAP1 inh: inactive; SIRT5 block: inactive

What do the screens show for `C[C@@H]1CN([C@H](C)CO)C(=O)c2cccc(NC(=O)c3nc4ccccc4s3)c2O[C@@H]1CN(C)Cc1ccccc1`?
CASP6 VEID inh: inactive; ERAP1 inh: inactive; FGF22 binding: inactive; SIRT5 block: inactive

What do the screens show for `N#Cc1ccccc1OCC(=O)OCC(=O)c1ccc2c(c1)NC(=O)CO2`?
CASP6 VEID inh: inactive; ERAP1 inh: 36; SIRT5 block: inactive

Results for COc1ccc(NC(=O)N2CCCC2C(=O)NC23CC4CC(CC(C4)C2)C3)cc1 (stereo not given) ?
CASP6 VEID inh: inactive; ERAP1 inh: inactive; FGF22 binding: inactive; SIRT5 block: inactive

What do the screens show for `C[C@@H]1CN([C@H](C)CO)S(=O)(=O)c2ccc(-c3cncnc3)cc2O[C@@H]1CN(C)C(=O)C1CCCCC1`?
CASP6 VEID inh: inactive; ERAP1 inh: inactive; FGF22 binding: inactive; SIRT5 block: inactive

What do the screens show for `C[C@H](NC(=O)OCc1ccccc1)C(=O)NNC(=O)[C@H](C)NC(=O)OCc1ccccc1`?
CASP6 VEID inh: inactive; ERAP1 inh: inactive; FGF22 binding: inactive; SIRT5 block: 21

How did COc1ccc(S(=O)(=O)N(C)C[C@@H]2Oc3ncccc3C(=O)N([C@H](C)CO)C[C@@H]2C)cc1 do in these assays?
CASP6 VEID inh: inactive; ERAP1 inh: 42.5; FGF22 binding: inactive; SIRT5 block: inactive

Results for Cc1cc(C(=O)CN2C(=O)NC3(CCC(C)CC3)C2=O)c(C)n1C (stereo not given) ?
CASP6 VEID inh: inactive; ERAP1 inh: inactive; FGF22 binding: 43; SIRT5 block: inactive

How did CO[C@H](CN(C)C(=O)c1ccccc1F)[C@H](C)CN([C@H](C)CO)S(=O)(=O)c1ccc(C)cc1 do in these assays?
CASP6 VEID inh: inactive; ERAP1 inh: inactive; FGF22 binding: inactive; SIRT5 block: inactive

How did C[C@@H](O)C#Cc1ccc([C@@H]2[C@@H](CO)N3CCCCN(C(=O)c4ccc5c(c4)OCO5)C[C@H]23)cc1 do in these assays?
CASP6 VEID inh: inactive; ERAP1 inh: inactive; FGF22 binding: inactive; SIRT5 block: inactive

Results for O=C1NC2=C(C(=O)CCC2)C(c2ccc([N+](=O)[O-])cc2)N1 (stereo not given) ?
ERAP1 inh: inactive; FGF22 binding: inactive; SIRT5 block: inactive

Results for O=C(NCc1ccccc1)C(c1ccccc1)N(C(=O)c1csnn1)c1ccccc1 (stereo not given) ?
CASP6 VEID inh: inactive; ERAP1 inh: inactive; FGF22 binding: 42.9; SIRT5 block: inactive

Results for CC(=O)Nc1ccc(Nc2cc(N3CCOCC3)c3nonc3c2[N+](=O)[O-])cc1 ?
CASP6 VEID inh: inactive; ERAP1 inh: inactive; SIRT5 block: inactive

Results for O=C(c1ccco1)N(CCO)Cc1cc2cc3c(cc2[nH]c1=O)OCO3 ?
CASP6 VEID inh: inactive; ERAP1 inh: inactive; FGF22 binding: 43; SIRT5 block: inactive

How did N=C1/C(=C/c2ccco2)C(=O)N=C2SC(CC(=O)N3CCCC3)=NN12 do in these assays?
CASP6 VEID inh: 51; ERAP1 inh: inactive; FGF22 binding: inactive; SIRT5 block: 20

How did Cc1ccccc1-c1ccc2c(c1)O[C@H](CN(C)C(=O)Nc1ccc(F)cc1)[C@H](C)CN([C@H](C)CO)S2(=O)=O do in these assays?
CASP6 VEID inh: inactive; ERAP1 inh: inactive; FGF22 binding: inactive; SIRT5 block: 15.7

What do the screens show for `COc1ccc(-c2ccc(NC(=O)c3ccco3)cc2)nn1`?
CASP6 VEID inh: inactive; ERAP1 inh: inactive; FGF22 binding: 1.8; SIRT5 block: inactive

How did O=C(Nc1ccc(F)cc1)N1CCCCN2[C@H](C1)[C@H](c1ccc(-c3ccccc3F)cc1)[C@@H]2CO do in these assays?
CASP6 VEID inh: inactive; ERAP1 inh: inactive; FGF22 binding: inactive; SIRT5 block: 18
